Luc counter – blocks Kinase-Glo luciferase, a counter-screen artifact. Potency, µM (series often up to 38.3 µM), inactives show at the highest dose activity change, negative = inhibition, actives largely listed as inhibitors. AID 1379. Q27757. 0.28% of 200,000 active. Kinase-Glo luciferase, ATP luminescence, 8 min; further: on the % scale 0 is the no-effect control and ±100 the full control effect; nearly all actives have a fitted effect of over 60% in size
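Recombinant Kinase-Glo luciferase, 10 uM ATP (linear range), luciferin; imidazole pH 7.2 / KCl / MgCl2 / Tween / BSA buffer; 8 min RT; luminescence.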
NPC1 promoter act – activators of NPC1 promoter; Huh7 NPC1 promoter luciferase reporter, 24 h; Potency, µM (top dose mostly 9.22 µM), inactives show top-dose activation, usual class: activators; 2.4% of 320,000 active; further: % of control where 0% means no effect; nearly all actives have a fitted effect of over 60% in size
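Quantitative HTS used a cell-based reporter: Huh7 cells stably bearing the NPC1 promoter upstream of luciferase were treated with compounds for 24 h, and promoter activation was read as luminescence.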
ELG1 genotoxic – inducers of genotoxicity in HEK293T ELG1-luciferase cells; 1.3% of 330,000 active; HEK293T ELG1-luciferase reporter, luminescence, 16 h; Potency, µM (highest dose often 46 µM), for inactives: at the highest dose activity change, positive = activation, hits mostly activators; further: % of control where 0% means no effect; nearly all actives have a fitted effect of over 60% in size
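After overnight (16 hr) compound treatment at 37 °C, ELG1-luciferase HEK293T cells were lysed with ONE-Glo; luminescence quantified 30 min later at room temperature.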
Rab9 prom act – activators of Rab9 promoter. 2.8% of 320,000 active. Huh7 Rab9 promoter-luciferase reporter, luminescence, 24 h. Potency, µM (titrated, usually from 9.22 µM), for inactives: at the top dose activation, negative = inhibition, hits mostly activators. AID 485297; further: % of control where 0% means no effect; nearly all actives have a fitted effect of over 60% in size
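Steps: seed 1500 Huh7 Rab9-luc cells per well, rest 2 h at 37 °C; add compound in DMSO; incubate 24 h; add luciferase reagent, 10 min ambient; read luminescence.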
SMN2 splice up – SMN2 splice variant enhancement. Potency, µM (titrated, usually from 46.1 µM), for the others: at the top dose activity change, positive = activation, most hits filed as activators. 2.8% of 210,000 active. HEK293 SMN2-luciferase splicing reporter, luminescence, 30-36 h; further: % of control where 0% means no effect; nearly all actives have a fitted effect of over 55% in size
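HEK293 cells carry an SMN2 […]–luciferase reporter in which exon 7 inclusion puts luciferase in frame. Cells were plated 10-12 h before compound addition, then incubated 30-36 h at 37C. ONE-Glo luminescence was read; sodium butyrate at 4.5 mM final served as control.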
FLuc counter – inhibits or activates purified firefly luciferase, miR-21 counter-screen. Potency, µM (series often up to 57.5 µM), without a hit: top-dose activity change, negative = inhibition, most hits filed as inhibitors. 6.9% of 360,000 active. purified FLuc, Km substrates, luminescence inhibition. P08659;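 further: plate controls were vehicle for no effect and reference inhibitor for full effect; nearly all actives have a fitted effect of over 55% in size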
Target sequence (P08659 whole entry, looked up): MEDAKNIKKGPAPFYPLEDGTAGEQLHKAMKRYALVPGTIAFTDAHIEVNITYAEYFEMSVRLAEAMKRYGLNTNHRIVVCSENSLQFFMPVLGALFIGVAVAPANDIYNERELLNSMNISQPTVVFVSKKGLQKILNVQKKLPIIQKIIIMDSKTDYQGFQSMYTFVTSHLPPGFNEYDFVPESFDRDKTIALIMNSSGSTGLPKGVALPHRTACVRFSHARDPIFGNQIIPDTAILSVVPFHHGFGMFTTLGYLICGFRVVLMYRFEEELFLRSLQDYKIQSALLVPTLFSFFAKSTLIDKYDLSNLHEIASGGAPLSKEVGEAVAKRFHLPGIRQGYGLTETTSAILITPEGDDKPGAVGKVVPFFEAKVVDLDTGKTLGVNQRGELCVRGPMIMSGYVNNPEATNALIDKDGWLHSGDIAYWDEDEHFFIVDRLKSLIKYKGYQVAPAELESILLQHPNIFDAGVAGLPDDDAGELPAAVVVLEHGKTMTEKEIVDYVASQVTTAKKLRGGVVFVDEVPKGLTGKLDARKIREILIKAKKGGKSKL
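Purified P. pyralis luciferase (10nM final) with 10uM D-luciferin and 10uM ATP (Km levels) in 50mM Tris acetate pH 7.5, 10mM Mg acetate, 0.01% Tween-20, 0.05% BSA; qHTS 6-point titration, ~60 µM downward; luminescence read.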
* marks the source's active call; other numbers are inactive results; ? = inconclusive; . = no result given; [ ] = dose if it differs, or a comment. Hits are enriched below; roughly 7.4% of the tested compounds scored in any of these assays. The call rests on the fitted dose curve; in most records, active means well fitted curve in the direction sought with a large enough effect; inconclusive means small, poorly fitted or top-dose-only effect, or another doubt; inactive means no such curve, though single readings can be large; an effect the other way counts as inactive or inconclusive. Potency means the concentration at half of the fitted maximal effect.

SMILES	Luc counter	NPC1 promoter act	ELG1 genotoxic	Rab9 prom act	SMN2 splice up	FLuc counter
COc1ccccc1CNC(=O)CCC1N=C2c3ccccc3N=C(SCc3cccc(Cl)c3)N2C1=O (stereo not given)	.	.	.	.	0%	.
O=c1[nH]c(CSc2ccccn2)nc2c1oc1ccccc12	-18%	3.5µM*	?	0.79µM*	1µM*	2.7µM*
O=C(O)CCC(=O)Nc1cccc(-c2csc(-c3ccccc3)n2)c1	2%	-13%	-2%	-7%	-14%	7.6µM*
Cc1ccccc1Cn1nnc2c(=O)[nH]c(C3CCN(C(=O)c4ccccc4)CC3)nc21	.	.	.	.	-4%	0%
COCc1ccc(O)c2ncccc12	-3%	-34%	-16%	-31%	6%	0%
CCCCCCCCCCCCC/C=C/[C@@H](O)[C@H](CO)NCCCCCCCC	0%	.	.	.	-2%	.
O/N=C/c1cn(-c2ccccc2)nc1-c1ccc2c(c1)OCCO2	-5%	13%	9%	10%	13%	?
O=C(COC(=O)c1cccnc1Cl)Nc1cc(S(=O)(=O)N2CCCCC2)ccc1Cl	3%	-9%	-1%	7%	3%	-1%
CCCN1C(=O)S/C(=C\c2ccc(N3CCOCC3)cc2C)C1=O	-2%	2µM*	?	2.2µM*	4%	5.4µM*
CCNC(=S)NNC(=O)c1ccoc1C	0%	2%	0%	9%	-7%	4%
O=S(=O)(c1ccc(Cl)cc1)c1nc(-c2cccs2)oc1SCc1ccccc1F	.	.	.	.	-7%	4%
C[C@H]1C2=C3C(CC[C@H]4C(OCc5ccc(F)cc5C(F)(F)F)OC[C@](C)([C@@H]34)N(C(=O)OC(C)(C)C)C2)C2COC(=O)OCC21 (stereo not given in full)	-1%	.	.	.	-1%	.
O=C(NCCc1ccc2c(c1)OCCO2)c1ccccn1	.	2.2µM*	?	2µM*	.	12µM*
Cc1[nH]c(=O)[nH]c(=O)c1C1N2CC3(C(C)C)CN1CC(C(C)C)(C2)C3=O (stereo not given)	.	.	.	.	-6%	2%
CC(C)Sc1nc(N)nc(-c2cccs2)c1C#N	-1%	?	?	2.8µM*	18µM*	17µM*
CCNC(=O)COC(=O)c1cc(-c2ccc(OC)cc2)nc2ccccc12	-26%	13%	7%	18%	-1%	5.4µM*
COc1ccc(CCC(=O)Nc2ccc(-c3noc(-c4ccc(OC)c(OC)c4)n3)cc2)cc1	0%	?	?	?	11µM*	0%
Nc1c(C(=O)c2ccccc2)oc2ccc([N+](=O)[O-])cc12	.	3.5µM*	15%	3.5µM*	.	?
CC(=O)Nc1cccc(NC(=O)c2cc3c(=O)n4cccc(C)c4nc3n2C)c1	.	.	.	.	.	-6%
COC(=O)c1ccc(CSc2nc(N)cc(N)n2)cc1	-1%	26%	15µM*	30%	7%	?
CC(C)CC1c2[nH]c3ccccc3c2CCN1C(=O)c1cnccn1 (stereo not given)	0%	3.5µM*	?	3.5µM*	.	11µM*
O=C(Nc1ccc(Cl)cn1)c1ccc2c(Cl)c3c(nc2c1)CCC3	.	0.32µM*	?	?	.	0.19µM*
Nc1cccc(S(=O)(=O)O)c1	.	.	.	.	-2%	.
Cc1cc2nc(-c3cccc(NC(=O)c4ccc(Br)o4)c3)oc2cc1C	14%	-4%	18%	3%	-4%	17µM*
Oc1ccccc1C1NN=C(c2ccccc2)S1 (stereo not given)	.	?	?	?	.	0.48µM*
SMILES	Luc counter	NPC1 promoter act	ELG1 genotoxic	Rab9 prom act	SMN2 splice up	FLuc counter
O=C(N/N=C/c1ccc(F)cc1)c1cccc(NC(=O)c2ccccc2Cl)c1	.	0%	2%	6%	.	9.5µM*
O=C(c1cc2cc([N+](=O)[O-])ccc2oc1=O)n1cccn1	-3%	-4%	-2%	4µM*	0%	-3%
COC(=O)c1cc(Nc2cc(C)c3ccc(O)cc3n2)cc(C(=O)OC)c1	.	0%	5%	10%	.	0%
O=C(Nc1ccc(SC(F)F)cc1)c1ccccc1F	-3%	2.5µM*	?	1.8µM*	18µM*	13µM*
Cc1ccc(S(=O)(=O)N(C)C)cc1NC(=O)COC(=O)/C=C/c1ccc2c(c1)OCO2	-3%	-1%	0%	1%	3%	21µM*
CCc1ccc(CNC(=O)CCCN2C(=O)CCn3nc(-c4cccn4C)cc32)cc1	.	.	.	.	.	1%
